# Data as given in PubChem BioAssay (EPA / NIEHS).
# The source made the active and inactive calls. How the source made its calls: active means hit-call score of the fitted dose curve at least 0.9, where 1 is the maximum; inactive means score below 0.9.
# Target: Bile acid receptor (Homo sapiens) (UniProt Q96RI1)
# Experiment: ATG_IR1_CIS: Attagene CIS-FACTORIAL HepG2 Assay for human Nuclear Receptor Subfamily 1 Group H Member 4 (NR1H4), IR1 submotif (AID 2282946)
# Conditions: IR1 reporter transcription, actives raise or lower the signal
# Summary of the method: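 Cells (human HepG2) carry transiently transfected cis-promoter reporter transcription units. Compounds are incubated 24 h, total RNA is reverse-transcribed and amplified, and labelled fragments are resolved by capillary electrophoresis. Curves use DMSO as baseline.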
# Chain of Bile acid receptor (Homo sapiens) (Q96RI1 whole entry, looked up): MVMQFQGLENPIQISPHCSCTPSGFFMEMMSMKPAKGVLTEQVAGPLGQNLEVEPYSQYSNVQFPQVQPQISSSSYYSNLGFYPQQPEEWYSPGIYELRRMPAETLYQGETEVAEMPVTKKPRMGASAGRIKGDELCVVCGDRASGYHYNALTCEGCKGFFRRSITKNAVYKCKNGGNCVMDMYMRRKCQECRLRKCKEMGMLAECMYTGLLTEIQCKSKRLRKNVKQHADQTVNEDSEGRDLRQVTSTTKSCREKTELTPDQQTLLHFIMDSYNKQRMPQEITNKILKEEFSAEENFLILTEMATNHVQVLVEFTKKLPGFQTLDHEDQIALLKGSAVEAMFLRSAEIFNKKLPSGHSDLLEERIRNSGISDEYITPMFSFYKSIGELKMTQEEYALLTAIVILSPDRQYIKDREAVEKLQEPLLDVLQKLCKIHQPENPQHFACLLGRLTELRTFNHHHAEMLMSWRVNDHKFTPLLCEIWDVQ
row,SMILES,outcome
1,O=[N+]([O-])C(Br)(CO)CO,inactive
2,N#CC(Br)Br,inactive
3,ClCCOCCCl,inactive
4,CS(=O)(=O)NC(=O)c1cc(Oc2ccc(C(F)(F)F)cc2Cl)ccc1[N+](=O)[O-],inactive
5,CCNS(=O)(=O)C(F)(F)C(F)(F)C(F)(F)C(F)(F)C(F)(F)C(F)(F)C(F)(F)C(F)(F)F,inactive
6,CCN(CC)N=O,inactive
7,Cc1cccc(N)c1N,inactive
8,CC(C)N(Cc1ccccc1)C(=O)C(C)(C)C,inactive
9,Cc1cc(N=Nc2ccccc2C)ccc1N,inactive

# Tested on: not listed separately
# Experiment: ATG_GRE_CIS: Attagene CIS-FACTORIAL HepG2 Assay for human Glucocorticoid Response Elements (GRE) (AID 2282947)
# Conditions: HepG2 GRE cis-reporter, Attagene multiplex mRNA; actives raise or lower the signal
# Summary of the method: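 Transient MRTU transfection of human HepG2 liver cells; cis-regulated reporters report endogenous factors. 24 h dosing → RNA isolation → RT-PCR → 6-FAM primer extension → HpaI cut → CE fragment analysis. Bidirectional fit, DMSO negative control.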
row,SMILES,outcome
1,CCCCCOC(=O)c1ccccc1C(=O)OCCCCC,inactive
2,Cc1ccc(N=C=O)cc1N=C=O,inactive
3,CCCSC(=O)N(CCC)CCC,inactive
4,O=C(O)C1C2CCC(O2)C1C(=O)O (configuration not stated),inactive
5,Oc1ccccc1Cl,inactive
6,CC(C)(C)C(O)(CCc1ccc(Cl)cc1)Cn1cncn1 (configuration not stated),inactive
7,COC(=O)Nc1nc2ccccc2[nH]1,inactive
8,ClC1=C(Cl)C2(Cl)C3C(Cl)C=CC3C1(Cl)C2(Cl)Cl (configuration not stated),inactive
9,N#CC(Br)Br,inactive
10,ClCCOCCCl,inactive
11,ClC1=C(Cl)[C@]2(Cl)[C@H]3[C@H]([C@@H]4C=C[C@H]3C4)[C@@]1(Cl)C2(Cl)Cl,inactive
12,C1=Cc2cccc3cccc1c23,inactive
13,CCN(CC)CCO,inactive
14,CCOc1cccc(C2(N3CCN(c4ccccc4)CC3)CCC(C)CC2)c1 (configuration not stated),inactive
15,Nc1ccc(Oc2ccc(N)cc2)cc1,inactive
16,CCCCOC(=O)c1ccccc1C(=O)OCc1ccccc1,inactive
17,OCCCBr,inactive
18,c1ccc(C2CO2)cc1 (configuration not stated),inactive
19,[O-][Cl+]O,inactive
20,Oc1ccc2ccc3cccc4ccc1c2c34,inactive
21,Cc1cccc(N)c1N,inactive
22,Cc1cc(N=Nc2ccccc2C)ccc1N,inactive
23,c1ccc(N=Nc2ccccc2)cc1,inactive

# Tested on: not listed separately
# Experiment: ATG_ISRE_CIS: Attagene CIS-FACTORIAL HepG2 Assay for human Interferon Regulatory Factor 1 (IRF1) binding to an Interferon-Stimulated Response Element (ISRE) (AID 2282948)
# Conditions: HepG2 ISRE cis-reporter (Attagene), mRNA transcription readout; actives raise or lower the signal
# Summary of the method: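 Transiently transfected HepG2 cells carrying cis-element reporter units, dosed 24 hours. Reporter mRNA quantified by RT-PCR, fluorescent primer extension, HpaI digestion and capillary electrophoresis. Bidirectional fitting relative to DMSO.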
SMILES,AC50,outcome
O=[N+]([O-])C(Br)(CO)CO,164 µM (active),–
CCCCCOC(=O)c1ccccc1C(=O)OCCCCC,–,inactive
Cc1ccc(N=C=O)cc1N=C=O,–,inactive
CCCSC(=O)N(CCC)CCC,–,inactive
O=C(O)C1C2CCC(O2)C1C(=O)O (configuration not stated),61.9 µM (active),–
Oc1ccccc1Cl,–,inactive
CC(C)(C)C(O)(CCc1ccc(Cl)cc1)Cn1cncn1 (configuration not stated),–,inactive
COC(=O)Nc1nc2ccccc2[nH]1,–,inactive
ClC1=C(Cl)C2(Cl)C3C(Cl)C=CC3C1(Cl)C2(Cl)Cl (configuration not stated),–,inactive
ClC1=C(Cl)[C@]2(Cl)[C@H]3[C@H]([C@@H]4C=C[C@H]3C4)[C@@]1(Cl)C2(Cl)Cl,–,inactive
C1=Cc2cccc3cccc1c23,–,inactive
CS(=O)(=O)NC(=O)c1cc(Oc2ccc(C(F)(F)F)cc2Cl)ccc1[N+](=O)[O-],–,inactive
CCNS(=O)(=O)C(F)(F)C(F)(F)C(F)(F)C(F)(F)C(F)(F)C(F)(F)C(F)(F)C(F)(F)F,–,inactive
CCN(CC)CCO,–,inactive
CCOc1cccc(C2(N3CCN(c4ccccc4)CC3)CCC(C)CC2)c1 (configuration not stated),–,inactive
Nc1ccc(Oc2ccc(N)cc2)cc1,–,inactive
CCCCOC(=O)c1ccccc1C(=O)OCc1ccccc1,–,inactive
CCN(CC)N=O,–,inactive
c1ccc(C2CO2)cc1 (configuration not stated),–,inactive
[O-][Cl+]O,–,inactive
Oc1ccc2ccc3cccc4ccc1c2c34,–,inactive
c1ccc(N=Nc2ccccc2)cc1,–,inactive

# Tested on: not listed separately
# Experiment: ATG_M_32_CIS: Attagene CIS-FACTORIAL HepG2 Assay for M32 Transcription Factor (Internal Marker) (AID 2282949);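 further: background control marker of the multiplexed CIS panel rather than a real target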
# Conditions: HepG2 Attagene cis-factorial M32 reporter, mRNA; actives raise or lower the signal
# Summary of the method: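 Fluorescent capillary electrophoresis peaks of HpaI-digested, FAM-labelled RT-PCR reporter products give the signal. Source: transiently transfected human liver HepG2 cells, 24 h after chemical dosing; bidirectional fitting against DMSO.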
SMILES,outcome,AC50
O=[N+]([O-])C(Br)(CO)CO,inactive,–
CCCCCOC(=O)c1ccccc1C(=O)OCCCCC,inactive,–
Cc1ccc(N=C=O)cc1N=C=O,inactive,–
CCCSC(=O)N(CCC)CCC,inactive,–
O=C(O)C1C2CCC(O2)C1C(=O)O (configuration not stated),–,159 µM (active)
Oc1ccccc1Cl,inactive,–
CC(C)(C)C(O)(CCc1ccc(Cl)cc1)Cn1cncn1 (configuration not stated),inactive,–
COC(=O)Nc1nc2ccccc2[nH]1,inactive,–
ClC1=C(Cl)C2(Cl)C3C(Cl)C=CC3C1(Cl)C2(Cl)Cl (configuration not stated),inactive,–
N#CC(Br)Br,inactive,–
ClCCOCCCl,inactive,–
ClC1=C(Cl)[C@]2(Cl)[C@H]3[C@H]([C@@H]4C=C[C@H]3C4)[C@@]1(Cl)C2(Cl)Cl,inactive,–
C1=Cc2cccc3cccc1c23,inactive,–
CS(=O)(=O)NC(=O)c1cc(Oc2ccc(C(F)(F)F)cc2Cl)ccc1[N+](=O)[O-],inactive,–
CCNS(=O)(=O)C(F)(F)C(F)(F)C(F)(F)C(F)(F)C(F)(F)C(F)(F)C(F)(F)C(F)(F)F,inactive,–
CCN(CC)CCO,inactive,–
CCOc1cccc(C2(N3CCN(c4ccccc4)CC3)CCC(C)CC2)c1 (configuration not stated),inactive,–
Nc1ccc(Oc2ccc(N)cc2)cc1,inactive,–
CCCCOC(=O)c1ccccc1C(=O)OCc1ccccc1,inactive,–
OCCCBr,inactive,–
CCN(CC)N=O,inactive,–
c1ccc(C2CO2)cc1 (configuration not stated),inactive,–
[O-][Cl+]O,inactive,–
Oc1ccc2ccc3cccc4ccc1c2c34,inactive,–
Cc1cccc(N)c1N,inactive,–
CC(C)N(Cc1ccccc1)C(=O)C(C)(C)C,inactive,–
Cc1cc(N=Nc2ccccc2C)ccc1N,inactive,–
c1ccc(N=Nc2ccccc2)cc1,inactive,–
